# Measurements taken from PubChem BioAssay AID485270 (The Scripps Research Institute Molecular Screening Center, 2010).
# The campaign covered roughly 330,000 compounds. About 5,800 (1.8%) were called active. The list comes from a sample in which actives are over-represented; it also holds similar structures and randomly drawn compounds. A number with no mark means an inactive call. Rule as the data show it: active = inhibition mostly above about 38% (no sharp cut-off); inactive = mostly below about 40%.
# Target: Orexin/Hypocretin receptor type 1 (Homo sapiens) (UniProt O43613)
# Sequence (O43613 whole entry, looked up): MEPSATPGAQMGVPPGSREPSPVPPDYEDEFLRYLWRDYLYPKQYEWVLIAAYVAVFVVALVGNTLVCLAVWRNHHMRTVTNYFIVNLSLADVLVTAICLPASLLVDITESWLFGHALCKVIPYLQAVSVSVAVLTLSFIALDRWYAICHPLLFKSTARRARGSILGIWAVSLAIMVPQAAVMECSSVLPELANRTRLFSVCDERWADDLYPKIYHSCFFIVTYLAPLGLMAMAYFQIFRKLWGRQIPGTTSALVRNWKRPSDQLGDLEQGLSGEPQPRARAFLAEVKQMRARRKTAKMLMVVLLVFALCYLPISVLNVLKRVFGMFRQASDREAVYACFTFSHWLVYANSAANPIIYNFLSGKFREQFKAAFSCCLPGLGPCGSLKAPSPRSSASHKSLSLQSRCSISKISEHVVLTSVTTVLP
# Experiment: blocks the human orexin 1 receptor (AID 485270);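 also: 0% = agonist challenge alone and 100% = reference antagonist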
# Conditions: OX1R-expressing cells, FRET antagonist read-out; at 6.6 µM; stronger effect = higher value
row,SMILES,inhibition
1,O=C(CN1C(=O)NC(Cc2ccccc2)(Cc2ccccc2)C1=O)NCC1CCCCC1,42.4% (active)
2,COc1ccc(CCNC(=O)COC(=O)Cc2ccccc2F)cc1,2.3%
3,COc1ccccc1CNC(=O)COC(=O)c1cccs1,2.2%
4,Cc1cc(C)cc(NC(=O)C(OC(=O)c2ccc(O)cc2)c2ccccc2)c1 (stereo not given),9.51%
5,Nc1ccc2nc3c(=O)[nH]c(=S)[nH]c3nc2c1,93.8% (active)
6,Cc1ccc(Br)c(NS(=O)(=O)c2cccc(C(=O)N3CCNC(=O)C3)c2)c1,3.06%
7,Cc1sc(NC(=O)c2ccc3ncsc3c2)c(C(N)=O)c1C,43.8% (active)
8,C[C@H]1COC(=O)[C@H](CC(=O)OC(C)(C)C)C/C=C\C[C@@H](CC(=O)N[C@H](CO)Cc2ccccc2)C(=O)N1,0.64%
9,O=C1OCCN1C(=O)[C@H]1[C@H](c2ccccc2)C(c2ccc(F)cc2)=NN1c1ccccc1,5.3%
10,Cc1ccsc1C(=O)OCC(=O)NCCc1ccccc1,1.76%
11,COc1cc(Cl)ccc1OCc1cc(C(=O)N2CC[C@@H]3CCCC[C@H]3C2)no1,-0.82%
12,COc1ccc(N2CCN(c3ccc([N+](=O)[O-])cc3Cl)CC2)cc1,11.7%
13,O=[N+]([O-])c1ccc(NCCCN2CCOCC2)c(Cl)c1,10.8%
14,Fc1ccccc1/C=N/n1c(-c2cccnc2)n[nH]c1=S,11.6%
15,CC1CN(C(=O)c2ccc([N+](=O)[O-])s2)CC(C)O1 (stereo not given),49.6% (active)
16,COc1ccc(CCn2c(NN=C3CCCC3)nc3c2c(=O)[nH]c(=O)n3C)cc1,18.2%
17,COc1cc(SC)ccc1C(=O)NNC(=O)C1COc2ccccc2O1 (stereo not given),9.65%
18,COc1ccc(C)cc1NC(=O)CSc1cccc[n+]1[O-],-5.73%
19,COc1ccc(NC(=O)C2CCCN(S(=O)(=O)c3cccc4cccnc34)C2)cc1 (stereo not given),4.36%
20,O=C(c1ccc(S(=O)(=O)NCc2ccco2)cc1)N1CCN(c2ccccc2)CC1,11.5%
21,COc1ccc(CCNC(=O)/C(C#N)=C2\N=C(NC(=O)c3cccs3)c3ccccc32)cc1,110% (active)
22,O=C1CCC[C@@H]2CC(N3CCCCC3)C[C@@H]3CCN1[C@H]23 (stereo not given in full),5.93%
23,CCOC(=O)C1=C(C)NC(=O)N(C(C)=O)C1c1ccc(Cl)cc1 (stereo not given),12.3%
24,COc1ccccc1N1CC(C(=O)Nc2ccc(S(=O)(=O)N3CCOCC3)cc2)CC1=O (stereo not given),91.1% (active)
25,COc1ccccc1NC(=O)COC(=O)c1ccccc1SCC(=O)N1CCCC1,23.9%
26,NS(=O)(=O)c1ccc(CCNC(=O)c2ccc([N+](=O)[O-])cc2[N+](=O)[O-])cc1,138% (active)
27,CCOC(=O)c1c(C)nc2c(c1C)c(=O)oc1ccccc12,4%
28,Cc1noc(C)c1S(=O)(=O)N(CC(=O)Nc1ccc2c(c1)OCCO2)c1ccc(C(C)C)cc1,23.3%

row,SMILES,inhibition
1,Cc1cc(C)cc(NC(=O)CSCc2cnn(-c3ccccc3)c2-n2cccc2)c1,68.1%
2,CCn1c(SCC(=O)c2ccc3ccccc3c2)nnc1-c1cccs1,79.6% (active)
3,CCCC/C(C)=N/NC(=O)NC1CCCCC1,10.5%
4,O=C(CC1SC(N2CCOCC2)=NC1=O)Nc1ccccc1F (stereo not given),-1.73%
5,CCOC(=O)C(C)Oc1cccc2c(=O)n(CC(=O)NCCc3ccc(OC)c(OC)c3)ccc12 (stereo not given),37% (active)
6,O=C(NN=Cc1ccc(N2CCOCC2)cc1)c1cc2ccccc2cc1O,8.04%
7,Cc1ccc(NC(=O)CN(C)C(=O)c2ccc(Cl)c(S(=O)(=O)NCc3ccco3)c2)cc1,4.72%
8,O=[N+]([O-])c1ccc(N/N=C2/CCCCC2c2ccccn2)c([N+](=O)[O-])c1 (stereo not given),49.2% (active)
9,COc1cc(C(=O)NC2CCN(C)CC2)ccc1Nc1ncc2c(n1)N(C1CCC(O)CC1)CCC(=O)N2C (stereo not given),5.47%
10,COC(=O)N/N=C/c1cn(CCCOc2ccc(C)cc2)c2ccccc12,13.5%
11,Cc1ccc(CCNC(=O)c2ccc3nc4ccccc4c(=O)n3c2)cc1,-3.55%
12,COc1ccc(Br)cc1CN(C)CC(=O)Nc1cc(Cl)cc(Cl)c1,22.9%
13,O=C(NCc1ccc2c(c1)OCO2)c1cc([N+](=O)[O-])ccc1N1CCOCC1,19.9%
14,O=C(CCNC(=O)c1ccccc1)Nc1nc2ccccc2s1,7.04%
15,COc1ccc(C(=O)NC2CCCc3c2cnn3-c2cccc(C)c2C)c(OC)n1 (stereo not given),38.4%
16,CCN(CC(=O)NCc1ccc(F)cc1)S(=O)(=O)c1ccc(Cl)s1,6.16%
17,Cc1c(C(=O)OC(C)C)sc(NC(=O)c2cccnc2)c1C#N,54.5%
18,Cc1[nH]n(C)c(=O)c1N=Nc1ccc(S(C)(=O)=O)cc1,75.9% (active)
19,COc1cccc(NC(=O)COC(=O)c2ccc3ccccc3n2)c1,10.5%
20,CS(=O)(=O)N(CC(=O)N1CCN(c2cccc(Cl)c2)CC1)c1ccccc1,-2.69%
21,COc1ccc(-c2noc(-c3cccc(OC)c3OC)n2)cc1OC,45.8% (active)
22,COc1ccccc1-c1nnc2n1N=C(c1ccc(OC(F)F)c(OCC3CC3)c1)CS2,9.14%
23,COc1ccc(N(C)C(=O)C2CCN(S(=O)(=O)c3cccc4nsnc34)CC2)cc1,14.4%
24,O=C1N[C@@H](c2ccccc2)COC(=O)[C@H](Cc2ccc(F)cc2)C/C=C\C[C@@H]1CC(=O)N(CCO)Cc1ccccc1,13.5%
25,Cc1cccc(C)c1Nc1nnc(SCC(=O)NCCCN2CCCC2=O)s1,5.99%
26,O=C(Cc1c(F)cccc1Cl)Nc1ncc([N+](=O)[O-])s1,43.1% (active)
27,COc1ccc2sc(-c3ccc(S(C)(=O)=O)cc3)c(-c3ccc(C(N)=O)cc3)c2c1,8.78%
